Measured values from ChEMBL document CHEMBL3988442, “University of Dundee, Small-Polar-MMV Screening Library” (2021).
For some of these results: Potency and affinity values are given separately.

Tests used:
Set-up in all cases: scale not given: direction of the effect not stated beside the values
[1] = molecular target: Protein translocase subunit SecA (Escherichia coli (strain K12)) (UniProt P10408); assay: Assay to Identify E. coli SecA ATPase Inhibitors; type: functional; conditions: 30 µM
[2] = molecular target: T1, Ubiquitin-activating enzyme e1, putative (Leishmania donovani (strain BPK282A1)) (UniProt E9BSI1); assay: Leishmania donovani Ubiquitin Activating Enzyme (LdE1); type: functional; conditions: 30 µM
T1 sequence (whole entry): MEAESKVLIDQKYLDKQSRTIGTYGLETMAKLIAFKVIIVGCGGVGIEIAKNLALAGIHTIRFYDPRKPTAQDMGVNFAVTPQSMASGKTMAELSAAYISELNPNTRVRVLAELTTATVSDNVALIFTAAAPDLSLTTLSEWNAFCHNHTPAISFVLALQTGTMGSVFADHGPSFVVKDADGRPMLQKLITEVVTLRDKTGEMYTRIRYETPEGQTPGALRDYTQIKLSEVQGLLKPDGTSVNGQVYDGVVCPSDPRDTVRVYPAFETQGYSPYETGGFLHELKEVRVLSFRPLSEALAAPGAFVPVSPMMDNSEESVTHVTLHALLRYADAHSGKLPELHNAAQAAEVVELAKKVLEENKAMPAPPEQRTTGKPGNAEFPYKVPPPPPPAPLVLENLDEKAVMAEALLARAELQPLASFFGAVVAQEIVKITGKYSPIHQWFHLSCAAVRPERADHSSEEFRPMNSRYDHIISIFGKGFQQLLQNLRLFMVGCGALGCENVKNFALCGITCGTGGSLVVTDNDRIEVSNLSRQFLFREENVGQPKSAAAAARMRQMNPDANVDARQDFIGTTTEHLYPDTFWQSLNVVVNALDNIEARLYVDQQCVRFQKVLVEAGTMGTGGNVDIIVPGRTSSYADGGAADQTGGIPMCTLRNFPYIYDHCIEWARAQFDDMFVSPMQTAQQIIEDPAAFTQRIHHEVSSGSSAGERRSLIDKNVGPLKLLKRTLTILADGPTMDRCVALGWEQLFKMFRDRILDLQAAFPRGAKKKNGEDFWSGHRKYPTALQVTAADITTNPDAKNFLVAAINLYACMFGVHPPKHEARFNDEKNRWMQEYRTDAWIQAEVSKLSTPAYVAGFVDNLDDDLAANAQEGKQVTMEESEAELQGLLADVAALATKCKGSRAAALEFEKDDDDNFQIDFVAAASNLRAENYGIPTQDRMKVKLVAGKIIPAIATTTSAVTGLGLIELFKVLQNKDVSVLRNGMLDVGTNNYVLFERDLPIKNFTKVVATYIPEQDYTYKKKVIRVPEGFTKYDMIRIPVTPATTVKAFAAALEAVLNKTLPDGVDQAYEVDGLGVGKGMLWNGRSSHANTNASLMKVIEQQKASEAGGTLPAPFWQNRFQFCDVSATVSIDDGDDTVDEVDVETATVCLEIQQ

[3] = molecular target: AMP-activated protein kinase, AMPK (Homo sapiens) (UniProt P54646+O43741+P54619+Q9UGJ0+Q9Y478+Q13131+Q9UGI9); assay: AMP-dependent Kinase enzyme assay. An in vitro enzyme assay that detects ADP turnover that is directly proportional to AMPK activity. This uses naive AMPK that is activated during the assay with MK-8722; type: functional; conditions: 30 µM
[4] = molecular target: Sialic acid-binding Ig-like lectin 9 (Homo sapiens) (UniProt Q9Y336); assay: Hs-Siglec9 ALPHAscreen SOP 20170721; conditions: 10 µM
Sequence of Sialic acid-binding Ig-like lectin 9 (Homo sapiens) (Q9Y336 whole entry): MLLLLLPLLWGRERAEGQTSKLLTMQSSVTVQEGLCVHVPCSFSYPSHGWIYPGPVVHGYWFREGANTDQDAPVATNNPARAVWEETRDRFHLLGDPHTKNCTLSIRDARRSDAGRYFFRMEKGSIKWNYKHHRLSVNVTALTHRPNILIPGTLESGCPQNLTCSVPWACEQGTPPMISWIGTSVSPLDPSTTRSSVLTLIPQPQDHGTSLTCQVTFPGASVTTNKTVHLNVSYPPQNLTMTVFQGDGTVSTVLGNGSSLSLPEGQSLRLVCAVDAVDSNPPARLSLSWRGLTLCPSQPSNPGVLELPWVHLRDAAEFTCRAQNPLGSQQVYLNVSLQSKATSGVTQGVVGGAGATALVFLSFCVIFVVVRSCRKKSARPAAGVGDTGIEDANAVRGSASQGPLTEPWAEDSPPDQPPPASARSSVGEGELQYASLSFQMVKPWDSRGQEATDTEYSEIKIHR

Trypanosoma cruzi = assay: Trypanosoma cruzi phosphomannomutase and mannose-1-phosphate guanylyltransferase assay; type: functional; conditions: 10 µM
[5] = molecular target: T2, Arginase-2, mitochondrial (Homo sapiens) (UniProt P78540); assay: in vitro enzyme assay to detect the production of urea directly proportional to the activity of Arginase II; type: functional; conditions: 33.3 µM; note: in the data most compounds retested in dose-response had high values
T2 sequence (whole entry): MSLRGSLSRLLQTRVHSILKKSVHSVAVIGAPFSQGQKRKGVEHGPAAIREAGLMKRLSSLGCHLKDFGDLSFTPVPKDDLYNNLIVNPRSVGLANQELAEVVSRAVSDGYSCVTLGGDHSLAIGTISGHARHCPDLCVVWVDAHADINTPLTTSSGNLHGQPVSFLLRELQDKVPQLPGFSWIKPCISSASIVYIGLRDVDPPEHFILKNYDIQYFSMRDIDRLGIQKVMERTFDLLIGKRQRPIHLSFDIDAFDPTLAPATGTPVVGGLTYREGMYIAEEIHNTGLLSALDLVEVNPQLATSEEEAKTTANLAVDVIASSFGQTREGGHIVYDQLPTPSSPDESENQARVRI

[6] = molecular target: T3, Proteasome subunit beta (Trypanosoma cruzi) (UniProt O96673); assay: Trypanosoma cruzi proteasome chymotrypsin-like activity (TcProtChymo) assay.; note: in the data most compounds retested in dose-response had high values; type: functional; conditions: 9.37 µM
T3 sequence (whole entry): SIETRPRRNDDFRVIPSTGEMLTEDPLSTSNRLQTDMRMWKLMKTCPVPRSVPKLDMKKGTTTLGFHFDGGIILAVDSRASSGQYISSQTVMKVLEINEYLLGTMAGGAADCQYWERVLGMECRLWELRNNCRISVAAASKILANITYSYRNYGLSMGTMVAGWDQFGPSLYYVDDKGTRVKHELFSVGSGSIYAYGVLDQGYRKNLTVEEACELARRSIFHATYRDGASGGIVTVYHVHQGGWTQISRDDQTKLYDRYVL

Homo sapiens = species: Homo sapiens; assay: To identify inhibition of the IFN signalling (Jak-Stat) pathway via expression of an eGFP reporter gene under the control of an IFN-stimulated response element (ISRE) containing MxA promoter.; type: functional; conditions: 30 µM
[7] = molecular target: T4, Tyrosyl-tRNA synthetase, putative (Trypanosoma cruzi (strain CL Brener)) (UniProt Q4DSP6); assay: Trypanosoma cruzi tyrosyl tRNA synthetase (TcYRS) _High Tyrosine SOP; type: functional; conditions: 30 µM; note: in the data most compounds retested in dose-response had high values
T4 sequence (whole entry): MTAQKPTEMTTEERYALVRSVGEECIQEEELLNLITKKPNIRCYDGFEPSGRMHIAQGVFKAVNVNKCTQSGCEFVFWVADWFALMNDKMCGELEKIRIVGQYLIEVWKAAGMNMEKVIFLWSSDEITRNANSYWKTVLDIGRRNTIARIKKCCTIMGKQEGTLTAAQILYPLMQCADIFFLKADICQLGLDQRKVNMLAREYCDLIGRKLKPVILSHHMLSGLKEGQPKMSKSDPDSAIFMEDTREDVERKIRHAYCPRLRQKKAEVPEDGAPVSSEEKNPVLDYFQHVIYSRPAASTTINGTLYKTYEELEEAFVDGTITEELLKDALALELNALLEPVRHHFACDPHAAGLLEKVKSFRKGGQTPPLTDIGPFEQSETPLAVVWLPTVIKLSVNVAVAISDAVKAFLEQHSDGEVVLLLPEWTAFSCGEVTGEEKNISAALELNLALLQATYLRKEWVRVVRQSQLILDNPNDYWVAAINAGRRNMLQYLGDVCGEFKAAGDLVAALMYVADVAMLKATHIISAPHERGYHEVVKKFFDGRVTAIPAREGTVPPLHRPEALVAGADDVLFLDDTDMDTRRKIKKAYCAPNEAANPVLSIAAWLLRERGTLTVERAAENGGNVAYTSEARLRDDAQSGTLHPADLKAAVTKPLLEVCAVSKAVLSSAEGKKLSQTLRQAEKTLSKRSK

[8] = molecular target: T4, Tyrosyl-tRNA synthetase, putative (Trypanosoma cruzi (strain CL Brener)); assay: Trypanosoma cruzi tyrosyl tRNA synthetase (TcYRS) SOP; type: functional; conditions: 30 µM
[9] = molecular target: Chromo domain-containing protein 1 (Saccharomyces cerevisiae (strain ATCC 204508 / S288c) (Baker's yeast)) (UniProt P32657); assay: ScCHD-1 Enzyme Inhibition Assay; type: functional; conditions: 30 µM; note: in the data most compounds retested in dose-response had high values
Sequence of Chromo domain-containing protein 1 (Saccharomyces cerevisiae (strain ATCC 204508 / S288c) (Baker's yeast)) (P32657 whole entry, the tested form may be a part): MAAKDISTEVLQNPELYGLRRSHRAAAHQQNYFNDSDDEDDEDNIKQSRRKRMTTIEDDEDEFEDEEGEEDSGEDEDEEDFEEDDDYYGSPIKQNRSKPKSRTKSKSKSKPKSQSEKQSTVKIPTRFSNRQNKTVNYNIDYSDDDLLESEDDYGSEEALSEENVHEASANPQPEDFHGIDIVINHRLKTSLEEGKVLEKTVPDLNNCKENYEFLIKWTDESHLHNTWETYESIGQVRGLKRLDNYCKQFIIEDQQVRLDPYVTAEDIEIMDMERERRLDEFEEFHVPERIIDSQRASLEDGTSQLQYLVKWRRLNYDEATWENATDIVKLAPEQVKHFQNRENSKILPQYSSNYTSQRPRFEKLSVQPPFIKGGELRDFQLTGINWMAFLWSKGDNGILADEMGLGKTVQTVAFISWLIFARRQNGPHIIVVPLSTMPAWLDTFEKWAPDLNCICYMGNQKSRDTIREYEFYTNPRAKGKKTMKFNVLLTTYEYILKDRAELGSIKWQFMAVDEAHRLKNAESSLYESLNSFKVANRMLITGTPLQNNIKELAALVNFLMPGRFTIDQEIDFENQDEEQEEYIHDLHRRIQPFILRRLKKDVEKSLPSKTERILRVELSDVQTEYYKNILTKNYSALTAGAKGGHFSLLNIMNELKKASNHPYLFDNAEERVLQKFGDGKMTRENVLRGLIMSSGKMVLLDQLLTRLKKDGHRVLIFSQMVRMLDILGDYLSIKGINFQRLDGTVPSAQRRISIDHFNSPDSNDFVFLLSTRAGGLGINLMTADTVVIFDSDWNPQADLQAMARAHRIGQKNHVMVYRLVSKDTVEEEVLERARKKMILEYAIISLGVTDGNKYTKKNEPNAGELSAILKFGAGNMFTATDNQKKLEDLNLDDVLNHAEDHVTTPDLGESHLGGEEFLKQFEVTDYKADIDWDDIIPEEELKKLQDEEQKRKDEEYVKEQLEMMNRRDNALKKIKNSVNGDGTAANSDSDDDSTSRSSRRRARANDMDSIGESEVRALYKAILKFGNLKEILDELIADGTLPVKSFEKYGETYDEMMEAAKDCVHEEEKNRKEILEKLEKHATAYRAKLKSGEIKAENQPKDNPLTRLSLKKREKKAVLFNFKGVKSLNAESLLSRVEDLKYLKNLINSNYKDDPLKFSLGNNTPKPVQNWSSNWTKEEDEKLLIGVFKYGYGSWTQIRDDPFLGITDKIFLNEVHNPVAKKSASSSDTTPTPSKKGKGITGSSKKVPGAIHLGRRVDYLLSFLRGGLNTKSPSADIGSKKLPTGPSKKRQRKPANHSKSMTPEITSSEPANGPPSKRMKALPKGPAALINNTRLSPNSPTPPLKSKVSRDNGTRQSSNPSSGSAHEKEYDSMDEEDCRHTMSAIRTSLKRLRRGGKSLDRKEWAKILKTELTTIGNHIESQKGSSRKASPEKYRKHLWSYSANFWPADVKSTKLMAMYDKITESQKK

Sequence of Protein translocase subunit SecA (Escherichia coli (strain K12)) (P10408 whole entry): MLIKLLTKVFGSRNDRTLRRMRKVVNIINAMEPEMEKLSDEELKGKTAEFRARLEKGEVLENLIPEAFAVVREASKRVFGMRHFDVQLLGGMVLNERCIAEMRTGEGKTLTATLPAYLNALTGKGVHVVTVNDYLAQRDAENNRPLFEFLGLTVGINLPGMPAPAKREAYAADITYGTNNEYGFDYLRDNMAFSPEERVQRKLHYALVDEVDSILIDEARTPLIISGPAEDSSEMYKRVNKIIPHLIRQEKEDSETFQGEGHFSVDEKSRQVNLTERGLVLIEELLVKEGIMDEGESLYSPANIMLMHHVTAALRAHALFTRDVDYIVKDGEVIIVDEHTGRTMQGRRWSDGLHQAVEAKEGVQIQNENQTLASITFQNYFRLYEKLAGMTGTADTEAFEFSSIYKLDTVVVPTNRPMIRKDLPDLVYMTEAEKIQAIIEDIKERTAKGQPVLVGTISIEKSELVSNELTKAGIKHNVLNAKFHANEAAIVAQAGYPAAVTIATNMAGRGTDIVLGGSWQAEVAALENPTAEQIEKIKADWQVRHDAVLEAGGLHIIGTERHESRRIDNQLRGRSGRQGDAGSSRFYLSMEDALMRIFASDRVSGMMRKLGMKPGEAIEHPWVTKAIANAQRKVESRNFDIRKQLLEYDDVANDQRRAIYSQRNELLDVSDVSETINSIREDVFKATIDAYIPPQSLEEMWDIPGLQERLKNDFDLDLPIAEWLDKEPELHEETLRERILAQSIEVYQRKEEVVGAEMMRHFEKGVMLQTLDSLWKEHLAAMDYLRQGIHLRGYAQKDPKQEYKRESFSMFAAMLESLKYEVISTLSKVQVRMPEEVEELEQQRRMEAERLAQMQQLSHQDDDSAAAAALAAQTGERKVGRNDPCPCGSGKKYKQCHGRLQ

Compound	Percent Effect [1]	Percent Effect [2]	Percent Effect [3]	Percent Effect [4]	Percent Effect (Trypanosoma cruzi)	Percent Effect [5]	Percent Effect [6]	Percent Effect (Homo sapiens)	Percent Effect [7]	Percent Effect [8]	Percent Effect [9]
CC(=O)NCCc1ccc(S(=O)(=O)N(CC(C)C)C(C)C)s1	3%	4.17%	30.7%	4.43%	-6.9%	-0.883%	18.2%	16.9%	-2.1%	-5.13%	106%
COCCn1nc(C(=O)N2CCCC2c2cccc(F)c2)ccc1=O (stereo not drawn)	-0.858%	5.41%	-0.552%	11.3%	2.9%	10%	8.1%	-4.91%	-0.529%	-2.44%	-0.976%
Cc1noc(C2CCCN(C(=O)c3ccc(Br)o3)C2)n1 (stereo not drawn)	-6.46%	13%	-5.37%	-19.7%	7.54%	-4.84%	13.8%	1.55%	3.81%	21.2%	-17.1%
Cc1csc(N2CCN(C(=O)CCNc3ncccn3)CC2)n1	-4.07%	16.2%	-2.35%	-1.96%	1.42%	-6.41%	5.04%	14.1%	-61.6%	16.1%	-9.84%
Cc1cnn(CC2CN(Cc3nc(N)c4ccccc4n3)CCO2)c1 (stereo not drawn)	-2.67%	13%	-1.66%	-10%	-5.78%	-1.47%	19.3%	10.5%	4.76%	11.8%	-20.4%
Cc1ccc(S(=O)(=O)NCCNC(=O)c2ccoc2)cc1F	-4.47%	13.3%	4.57%	12.1%	5.75%	5.21%	15.5%	16.4%	3.83%	13.6%	86.1%
COc1cccc(CNc2nc(O)cc(C3CC(=O)N(C)C3)n2)c1 (stereo not drawn)	1.85%	12.2%	4.37%	1.72%	-4.35%	2.09%	16.7%	14.9%	5.38%	-1.3%	-11.6%
COc1ccccc1CC(=O)NS(=O)(=O)c1ccc(C(N)=O)cc1	-0.063%	0%	0.334%	0.784%	-0.374%	9.25%	1.35%	-4.28%	3.88%	-2.44%	-0.229%
